According to PubChem BioAssay AID1508600 (Functional Genomics Laboratory (NCATS/FGL), 2020):
Out of some 53,000 sequences screened, about 3,700 (7%) were called active.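 How the source made its calls: active means gene knockdowns whose robust z-score for IL-1 alpha signal is at least 2 or at most -2, so actives lie on both sides; inactive means the rest.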 The sample as a whole holds a higher share of actives than the screen did.

test: Components of the Cytosolic LPS Sensing Pathway: Gene Identification via Genome-wide siRNA Screen; conditions: RAW264.7 macrophages, IL-1a HTRF, actives lie on both sides, screened at 100 nM (by protocol), cells primed 5 h with Pam3CSK4 first;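 further: robust z of the log signal after scaling to non-targeting control siRNA wells of the plate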
Summary of the method: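 IL-1a HTRF of supernatants after 24 hour LipidA transfection of Pam3CSK4-primed (5 hours) RAW264.7 cells, 48h post-siRNA transfection (100 nM). Scores: percent of plate negative-control median, then log-based robust z-score.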

Sequence	z-score
CCACACCAUAACAACAUUCTT against Olfr800	-2.05 (active)
GGUGUAAAGUAAUCAAGGCTT against Dbx2	0.453 (inactive)
CCACUUUCUAGAAAUCCUATT against Tmem41a	-2.14 (active)
GCUGGAAGCAUUUGUUUUUTT against Uap1	2.19 (active)
GUGGAAAUUAAUCUGGGUUTT against Tmem191c	0.394 (inactive)
GGACAAAUCAGUUCUGCGUTT against Car13	0.105 (inactive)
GUAACUCGCUUCUUGGUGGTT against Slc22a15	0.464 (inactive)
GGCAACUGUUGUAAAUCAATT against Veph1	-1.01 (inactive)
GUGUCAUUUCCCGGGACAUTT against Atp5g1	1.64 (inactive)
GGAGAGACUCAGGAGUUUUTT against Rnd2	2.74 (active)
GGUGGUUUACCAAACGGUGTT against Ces2g	-0.00874 (inactive)
GCCCACGAGCCUCAUGGACTT against Sts	-0.805 (inactive)
CGAGUGUUCCUCCAAGUGCTT against Fhl5	0.384 (inactive)
GGUACACAUGAGACAAUAUTT against Whamm	-2.18 (active)
GGUUGAUGAUAGCUCUGAATT against Opn1mw	-0.22 (inactive)
GCACCCUAGAGGUAAAAGATT against Taf12	-2.95 (active)
GGGCUGUGAGCUCUGUUCATT against Rspo1	0.188 (inactive)
GGGUGAUAAAUGUUUGAAUTT against Vmn1r45	0.338 (inactive)
GGCAUUGAAGGAAGUGAUCTT against Psmg3	-2.9 (active)
GCUUUUGUUACAUAAUGCUTT against Tmem237	1.12 (inactive)
CCACAUGAUCCUAACUUUGTT against Pqbp1	-0.157 (inactive)
GCACUCAAGGUUUUACUGUTT against Satb1	-0.356 (inactive)

Sequence	z-score
GGGCCCGAUGAAGCAAAAATT against Hnrnpr	-1.49 (inactive)
GGCACUACAACGGAACUCATT against Slco5a1	-1.82 (inactive)
CCACAUCUUUGACGAGUACTT against Rgs16	-0.145 (inactive)
GCUAUCACUUUUCAUUAGATT against G0s2	-0.902 (inactive)
GGACUAAUCCCAUUUUCUUTT against Zfp422	-0.292 (inactive)
CCAUGACAAUGAAUAUCCUTT against Ms4a19	-1.24 (inactive)
GGGAAGAAAAUCAAACUCATT against Fabp1	0.504 (inactive)
GGGCACCUAGUUUCCAUGATT against Cox7b	-0.385 (inactive)
GGUUUAGCUGCAUUAAAAGTT against Lrrc27	0.956 (inactive)
GGAAAAGAAAAUCGAGACCTT against Ubap2l	0.776 (inactive)
GCUCUUGACUCACUCAGCATT against Il1bos	-2.01 (active)
GCGAGUAGGACCAGUGAAATT against Xpo1	-2.67 (active)
GCUUUCCGGAAUACGAGCUTT against Snapc3	-0.638 (inactive)
GGCUAUCUGCUUAUGCUGGTT against Ptch2	-0.314 (inactive)
GGCCCAUAUCUGCUCUCAUTT against Ssc5d	-2.04 (active)
GGGCAACUAUUGAUGAGGUTT against Acap3	-0.138 (inactive)
GGAAAGGAGAGGUGUGUUCTT against Asb7	0.431 (inactive)
CCACAUGCCUGAGAGAUUCTT against Spp2	1.28 (inactive)
CGACACACCUAGCUAAACCTT against Dgkeos	-1.98 (inactive)
GAUAAAAUCGGACUGAUAATT against Olfr1079	0.837 (inactive)
GCCUUGGCUGAAACUCUCATT against Cybb	0.612 (inactive)
CGACAUUUGUGUUAACCAUTT against Gprc5c	-0.483 (inactive)

Sequence	z-score
CCUGGAUGCAGGUUAAGCUTT against Dppa5a	-0.817 (inactive)
GACAGGCGGCCUUCCGAGATT against Hyi	-0.479 (inactive)
GGUACAAAUGCAUUGAGAGTT against Fcamr	-1.3 (inactive)
GGUCCUACCUUGAAGCUCCTT against Ado	0.816 (inactive)
GGGUCUGGUUCUGUAACCATT against Pou4f3	-1.94 (inactive)
GCAGGAGUAAGAAUGAAUGTT against Luzp1	0.999 (inactive)
GGAGAUGGCACAGUCAGUCTT against Slc22a8	-0.338 (inactive)
GAUUAAUAGUGGUUUCUGATT against Olfr1219	-0.219 (inactive)
CCUUCAUUGUGAUUGACAUTT against Ptpn11	-0.55 (inactive)
GCCACAAGAUACCAUCAGATT against Bex1	-1.66 (inactive)
GGAGUACAUGGUACACGUUTT against Fut8	1.52 (inactive)
GGCCAGAUAGCAAAACAGCTT against Mpst	0.897 (inactive)
CCGAUCAUUAUGAGCAUACTT against Nxf7	-1.76 (inactive)
GGUAAGAGGAUGGACACAATT against Chst1	1.08 (inactive)
GGCAGAGAUUGAGAGCAAGTT against Palm	2.28 (active)
GGACCAGCUUGAAGCUGAATT against Atl2	0.388 (inactive)
GGGUCAAGGUAGUAGUACCTT against Tob1	0.275 (inactive)
GGCCUUAGGAAUCAAGUUGTT against 9530053A07Rik	1.24 (inactive)
GGCCACUUCGUGUUCUUUUTT against Hoxa10	2.08 (active)
UCCUCCUGUCUUACGUACGTT against Prlhr	2.05 (active)
GGCAAAGGCUAUCGCUCACTT against Smpd2	-1.46 (inactive)
GCCUCCUUUGCUUCAUUUCTT against Fcer1g	1.83 (inactive)

Sequence	z-score
GGGCUUUAGCCUGAGCGAUTT against Gpc1	-0.916 (inactive)
GGAUGUGACGCACACAUGUTT against Cdip1	1.11 (inactive)
GCCGUGAUGCCUAAAAUGCTT against Olfr543	-0.306 (inactive)
GGGCCAUUUUAGGUCCUUUTT against Rbm7	0.112 (inactive)
GGGUAGUUUUGACUUUGUUTT against Schip1	0.472 (inactive)
GGGUCAGAUUUUCAAUGUCTT against Bmpr1b	0.8 (inactive)
GGAAGCUCUUCAACUCUACTT against Vps4b	2.06 (active)
CCAGUGAUCAGUUUUAACGTT against Adamts20	0.184 (inactive)
GGAGUGUUGGAUGCUACCATT against Ache	-1.12 (inactive)
GGAUUUGAGCGAUAUGAGCTT against Tex12	-3.29 (active)
GCCUAGAAAGUCUGAAUAATT against Ifng	0.203 (inactive)
GGAACUGGAUCAAGAAUUUTT against Hhat	0.0393 (inactive)
GGCGGUGGAGGUGAUAUAUTT against Dennd6a	-2.01 (active)
UCCAUUUCGACCCUUGUACTT against Romo1	-2.88 (active)
GGUUUAAUUCUUGUCUUGUTT against Pvt1	-0.928 (inactive)
CCCGGAAUAAGACAAUUUCTT against Olfr788	0.282 (inactive)
GCUCCAUUAUGCCAGACUATT against Madcam1	0.8 (inactive)
AACCAUUCAGGAGAAAGCCTT against Lce1a1	-3.05 (active)
GGACAAUGUGGUGCUGUCCTT against Slc34a3	0.492 (inactive)
GCCACGUUCAAACAGUACCTT against Slc1a7	3.94 (active)
GGGCCACAGGAUCUCACUUTT against 1700009J07Rik	-1.88 (inactive)
CACGCAGAUGAUUAAGUUGTT against Olfr1000	1.25 (inactive)

Sequence	z-score
GGGCAGUUUUACAAAUGUUTT against Fbxw8	0.985 (inactive)
GCCAACAGUACUUUGUUAATT against Chordc1	0.589 (inactive)
GCUGAGAGUGAACCGAUGUTT against Dyrk4	1.54 (inactive)
GGACCAUACAUAUUCAAAATT against Aph1b	0.0294 (inactive)
GGACUUUCUGAUGGACUUGTT against Sapcd1	1.59 (inactive)
GCCAAAGUCUUGCUAUGUGTT against Uba7	-0.481 (inactive)
GCCAUAGGCUCAUCUUUACTT against Ankib1	-1.61 (inactive)
GGGCAAACGGAGGAAUGAATT against Slc35g3	2.47 (active)
CCGUAGACUCGGUGAAGCUTT against Plpbp	-0.143 (inactive)
GGAAGAGGUUCAGAACAGATT against Spaca1	1.19 (inactive)
GGCAUUUCAACUGGACCCATT against Lamb1	-2 (active)
GGAACUGGAAAUCUCAGAGTT against Pcdh12	0.447 (inactive)
GGUGUGGACUAUGAUACCATT against Anxa9	0.984 (inactive)
GGUAAAGAUCCAGUGCCGCTT against Tbc1d10c	-1.02 (inactive)
GGAAUUCCCAAAACUACUGTT against Tbck	-1.28 (inactive)
GGCGACAGUUGUUUUUGUGTT against Nlrp4b	-0.588 (inactive)
CGCCUUAUAAUAUACCUAUTT against Clmp	1.12 (inactive)
GGAUCUAUCUCUAGUCCCGTT against Zfp358	-1.74 (inactive)
CCGAGACAUAUACAAAGGATT against Klkb1	-0.36 (inactive)
GCACUUCUACCGGAAAGUUTT against Mad2l1bp	-0.761 (inactive)
